Test results: the supplement of paper PMC11732987, “Enantioselective OTUD7B fragment discovery through chemoproteomics screening and high-throughput optimisation” (Communications Chemistry, 2025)

How the values were obtained:
Experiment in all cases: log2 ratio of Biotin-Ahx-Ub-VS probe labelling (fragment/DMSO); higher = less target engagement (more negative = stronger competition), active = hit call of the paper (q ≤ 0.05, log2 ratio ≤ -1)
Conditions in all cases: compound concentration: 200 uM; treatment time: 3 h
USP19 = biological target: T1, USP19 (UniProt O94966)
T1 sequence (whole entry): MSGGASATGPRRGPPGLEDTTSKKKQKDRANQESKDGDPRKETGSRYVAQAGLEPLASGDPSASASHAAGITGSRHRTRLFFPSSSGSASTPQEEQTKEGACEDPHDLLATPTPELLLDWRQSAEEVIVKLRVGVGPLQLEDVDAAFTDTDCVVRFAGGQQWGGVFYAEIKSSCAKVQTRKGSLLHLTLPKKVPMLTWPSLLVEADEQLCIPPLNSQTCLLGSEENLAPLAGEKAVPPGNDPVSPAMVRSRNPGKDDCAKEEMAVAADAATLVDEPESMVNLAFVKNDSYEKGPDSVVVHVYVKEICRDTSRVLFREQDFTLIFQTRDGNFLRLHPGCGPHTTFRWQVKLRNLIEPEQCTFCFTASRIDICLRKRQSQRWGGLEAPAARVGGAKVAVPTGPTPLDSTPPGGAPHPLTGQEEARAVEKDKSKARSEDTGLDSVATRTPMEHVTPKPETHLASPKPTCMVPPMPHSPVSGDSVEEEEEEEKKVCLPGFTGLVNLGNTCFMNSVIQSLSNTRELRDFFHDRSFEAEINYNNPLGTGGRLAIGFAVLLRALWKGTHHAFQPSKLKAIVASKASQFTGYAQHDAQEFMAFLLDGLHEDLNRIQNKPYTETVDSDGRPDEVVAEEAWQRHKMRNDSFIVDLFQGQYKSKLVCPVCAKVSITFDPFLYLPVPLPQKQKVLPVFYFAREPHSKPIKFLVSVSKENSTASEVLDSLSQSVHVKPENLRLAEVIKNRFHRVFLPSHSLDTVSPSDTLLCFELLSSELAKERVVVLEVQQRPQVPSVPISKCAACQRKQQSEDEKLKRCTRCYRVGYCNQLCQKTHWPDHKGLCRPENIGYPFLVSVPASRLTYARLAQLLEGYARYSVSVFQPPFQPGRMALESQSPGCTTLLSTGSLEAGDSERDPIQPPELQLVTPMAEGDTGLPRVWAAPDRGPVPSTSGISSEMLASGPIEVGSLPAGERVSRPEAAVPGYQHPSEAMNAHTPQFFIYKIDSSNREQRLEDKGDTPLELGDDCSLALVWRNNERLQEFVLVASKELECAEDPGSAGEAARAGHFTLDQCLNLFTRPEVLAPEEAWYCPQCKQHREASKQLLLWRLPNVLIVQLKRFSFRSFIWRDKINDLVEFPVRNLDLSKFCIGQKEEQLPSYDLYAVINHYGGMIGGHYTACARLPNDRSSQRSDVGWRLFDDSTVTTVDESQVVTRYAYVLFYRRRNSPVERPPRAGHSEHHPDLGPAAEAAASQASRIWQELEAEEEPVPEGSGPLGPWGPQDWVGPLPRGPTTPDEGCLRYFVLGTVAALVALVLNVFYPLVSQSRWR
How it was run: (§1)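 Labelled DUBs from HEK293T lysate were NeutrAvidin-enriched, digested with LysC and trypsin, and run by diaPASEF LC-MS/MS. Before that, each 495 µg sample in Tris/CHAPS/IGEPAL buffer with protease inhibitors was treated in triplicate with fragment at 200 µM or vehicle for 3 h, then with Biotin-Ahx-Ub-VS at 0.5 µM final for 1 h. Values are average log2 ratios of fragment over vehicle by unpaired t-test, based on global-median-normalised Spectronaut label-free quantities from proteins with ≥2 unique peptides.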

USP22 = biological target: T2, USP22 (UniProt Q9UPT9)
T2 sequence (whole entry): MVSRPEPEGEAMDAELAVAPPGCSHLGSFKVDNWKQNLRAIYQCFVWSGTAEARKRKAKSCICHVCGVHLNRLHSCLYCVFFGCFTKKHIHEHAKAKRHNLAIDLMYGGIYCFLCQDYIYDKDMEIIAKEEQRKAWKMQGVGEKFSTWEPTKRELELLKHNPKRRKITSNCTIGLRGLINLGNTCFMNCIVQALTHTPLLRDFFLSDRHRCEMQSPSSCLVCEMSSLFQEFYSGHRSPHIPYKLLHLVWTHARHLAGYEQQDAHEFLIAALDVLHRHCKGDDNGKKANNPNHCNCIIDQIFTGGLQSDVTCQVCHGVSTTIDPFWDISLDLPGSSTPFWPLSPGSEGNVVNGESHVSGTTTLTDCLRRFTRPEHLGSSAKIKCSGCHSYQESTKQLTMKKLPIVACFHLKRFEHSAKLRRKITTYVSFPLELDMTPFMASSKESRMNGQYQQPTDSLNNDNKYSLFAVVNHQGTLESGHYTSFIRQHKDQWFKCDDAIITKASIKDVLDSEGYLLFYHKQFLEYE
How it was run: as §1

USP24 = USP24 (UniProt Q9UPU5)
How it was run: as §1

USP25 = biological target: T3, USP25 (UniProt Q9UHP3)
T3 sequence (whole entry): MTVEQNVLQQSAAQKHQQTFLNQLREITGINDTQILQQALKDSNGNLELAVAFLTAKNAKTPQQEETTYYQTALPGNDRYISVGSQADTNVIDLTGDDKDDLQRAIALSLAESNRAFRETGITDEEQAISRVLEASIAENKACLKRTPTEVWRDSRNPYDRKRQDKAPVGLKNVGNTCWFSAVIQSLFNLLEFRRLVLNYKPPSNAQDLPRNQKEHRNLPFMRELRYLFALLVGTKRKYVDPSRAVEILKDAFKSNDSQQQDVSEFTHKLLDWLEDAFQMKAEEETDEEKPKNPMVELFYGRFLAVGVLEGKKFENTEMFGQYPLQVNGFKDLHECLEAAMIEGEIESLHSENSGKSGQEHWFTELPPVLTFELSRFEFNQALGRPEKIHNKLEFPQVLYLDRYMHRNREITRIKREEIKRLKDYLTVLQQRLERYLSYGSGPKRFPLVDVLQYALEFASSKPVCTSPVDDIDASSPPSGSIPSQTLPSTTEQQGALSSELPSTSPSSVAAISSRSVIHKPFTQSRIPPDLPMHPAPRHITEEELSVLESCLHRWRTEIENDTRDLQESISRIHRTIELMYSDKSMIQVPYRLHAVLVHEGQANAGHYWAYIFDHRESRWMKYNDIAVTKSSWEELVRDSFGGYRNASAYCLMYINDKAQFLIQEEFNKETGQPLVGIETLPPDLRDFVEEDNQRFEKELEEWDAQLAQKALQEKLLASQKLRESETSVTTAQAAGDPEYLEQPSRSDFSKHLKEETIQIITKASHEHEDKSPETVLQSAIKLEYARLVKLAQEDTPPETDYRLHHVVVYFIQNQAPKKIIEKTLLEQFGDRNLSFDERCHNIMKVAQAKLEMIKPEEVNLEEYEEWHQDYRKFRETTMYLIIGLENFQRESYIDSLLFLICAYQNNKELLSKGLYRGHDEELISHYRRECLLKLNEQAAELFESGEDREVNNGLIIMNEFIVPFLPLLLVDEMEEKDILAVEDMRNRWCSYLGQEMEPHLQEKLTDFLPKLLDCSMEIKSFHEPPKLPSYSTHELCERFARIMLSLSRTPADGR
How it was run: as §1

USP28 = biological target: T4, USP28 (UniProt Q96RU2)
T4 sequence (whole entry): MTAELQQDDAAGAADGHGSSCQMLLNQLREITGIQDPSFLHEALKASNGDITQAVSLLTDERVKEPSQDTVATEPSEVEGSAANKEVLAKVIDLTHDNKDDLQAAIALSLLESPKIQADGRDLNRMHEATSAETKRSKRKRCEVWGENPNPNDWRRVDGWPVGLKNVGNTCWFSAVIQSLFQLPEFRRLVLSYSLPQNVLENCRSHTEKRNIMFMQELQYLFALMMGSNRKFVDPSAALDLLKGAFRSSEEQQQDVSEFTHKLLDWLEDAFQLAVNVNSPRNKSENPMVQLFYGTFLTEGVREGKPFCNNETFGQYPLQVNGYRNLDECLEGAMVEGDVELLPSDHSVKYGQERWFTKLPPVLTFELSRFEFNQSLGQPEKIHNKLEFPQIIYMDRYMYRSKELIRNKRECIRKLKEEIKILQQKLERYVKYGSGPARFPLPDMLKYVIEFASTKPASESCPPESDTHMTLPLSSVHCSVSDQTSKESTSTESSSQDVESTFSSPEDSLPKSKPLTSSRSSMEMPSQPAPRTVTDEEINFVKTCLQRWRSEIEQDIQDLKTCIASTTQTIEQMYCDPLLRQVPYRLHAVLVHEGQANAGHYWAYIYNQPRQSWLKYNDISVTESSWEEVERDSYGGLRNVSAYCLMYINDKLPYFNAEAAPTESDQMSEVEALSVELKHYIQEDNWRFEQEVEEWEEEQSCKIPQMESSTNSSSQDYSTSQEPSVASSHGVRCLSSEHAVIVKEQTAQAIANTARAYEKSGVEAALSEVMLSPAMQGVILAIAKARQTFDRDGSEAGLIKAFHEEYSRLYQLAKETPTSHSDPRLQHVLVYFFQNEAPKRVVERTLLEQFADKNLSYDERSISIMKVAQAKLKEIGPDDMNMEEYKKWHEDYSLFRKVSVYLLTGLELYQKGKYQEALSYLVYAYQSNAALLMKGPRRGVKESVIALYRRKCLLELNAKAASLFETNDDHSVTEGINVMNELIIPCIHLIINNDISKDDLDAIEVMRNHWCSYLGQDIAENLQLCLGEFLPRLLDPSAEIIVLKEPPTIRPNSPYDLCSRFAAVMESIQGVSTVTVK
How it was run: as §1

Measured: log2 ratio of Biotin-Ahx-Ub-VS probe labelling

USP24, sequence (Q9UPU5 whole entry): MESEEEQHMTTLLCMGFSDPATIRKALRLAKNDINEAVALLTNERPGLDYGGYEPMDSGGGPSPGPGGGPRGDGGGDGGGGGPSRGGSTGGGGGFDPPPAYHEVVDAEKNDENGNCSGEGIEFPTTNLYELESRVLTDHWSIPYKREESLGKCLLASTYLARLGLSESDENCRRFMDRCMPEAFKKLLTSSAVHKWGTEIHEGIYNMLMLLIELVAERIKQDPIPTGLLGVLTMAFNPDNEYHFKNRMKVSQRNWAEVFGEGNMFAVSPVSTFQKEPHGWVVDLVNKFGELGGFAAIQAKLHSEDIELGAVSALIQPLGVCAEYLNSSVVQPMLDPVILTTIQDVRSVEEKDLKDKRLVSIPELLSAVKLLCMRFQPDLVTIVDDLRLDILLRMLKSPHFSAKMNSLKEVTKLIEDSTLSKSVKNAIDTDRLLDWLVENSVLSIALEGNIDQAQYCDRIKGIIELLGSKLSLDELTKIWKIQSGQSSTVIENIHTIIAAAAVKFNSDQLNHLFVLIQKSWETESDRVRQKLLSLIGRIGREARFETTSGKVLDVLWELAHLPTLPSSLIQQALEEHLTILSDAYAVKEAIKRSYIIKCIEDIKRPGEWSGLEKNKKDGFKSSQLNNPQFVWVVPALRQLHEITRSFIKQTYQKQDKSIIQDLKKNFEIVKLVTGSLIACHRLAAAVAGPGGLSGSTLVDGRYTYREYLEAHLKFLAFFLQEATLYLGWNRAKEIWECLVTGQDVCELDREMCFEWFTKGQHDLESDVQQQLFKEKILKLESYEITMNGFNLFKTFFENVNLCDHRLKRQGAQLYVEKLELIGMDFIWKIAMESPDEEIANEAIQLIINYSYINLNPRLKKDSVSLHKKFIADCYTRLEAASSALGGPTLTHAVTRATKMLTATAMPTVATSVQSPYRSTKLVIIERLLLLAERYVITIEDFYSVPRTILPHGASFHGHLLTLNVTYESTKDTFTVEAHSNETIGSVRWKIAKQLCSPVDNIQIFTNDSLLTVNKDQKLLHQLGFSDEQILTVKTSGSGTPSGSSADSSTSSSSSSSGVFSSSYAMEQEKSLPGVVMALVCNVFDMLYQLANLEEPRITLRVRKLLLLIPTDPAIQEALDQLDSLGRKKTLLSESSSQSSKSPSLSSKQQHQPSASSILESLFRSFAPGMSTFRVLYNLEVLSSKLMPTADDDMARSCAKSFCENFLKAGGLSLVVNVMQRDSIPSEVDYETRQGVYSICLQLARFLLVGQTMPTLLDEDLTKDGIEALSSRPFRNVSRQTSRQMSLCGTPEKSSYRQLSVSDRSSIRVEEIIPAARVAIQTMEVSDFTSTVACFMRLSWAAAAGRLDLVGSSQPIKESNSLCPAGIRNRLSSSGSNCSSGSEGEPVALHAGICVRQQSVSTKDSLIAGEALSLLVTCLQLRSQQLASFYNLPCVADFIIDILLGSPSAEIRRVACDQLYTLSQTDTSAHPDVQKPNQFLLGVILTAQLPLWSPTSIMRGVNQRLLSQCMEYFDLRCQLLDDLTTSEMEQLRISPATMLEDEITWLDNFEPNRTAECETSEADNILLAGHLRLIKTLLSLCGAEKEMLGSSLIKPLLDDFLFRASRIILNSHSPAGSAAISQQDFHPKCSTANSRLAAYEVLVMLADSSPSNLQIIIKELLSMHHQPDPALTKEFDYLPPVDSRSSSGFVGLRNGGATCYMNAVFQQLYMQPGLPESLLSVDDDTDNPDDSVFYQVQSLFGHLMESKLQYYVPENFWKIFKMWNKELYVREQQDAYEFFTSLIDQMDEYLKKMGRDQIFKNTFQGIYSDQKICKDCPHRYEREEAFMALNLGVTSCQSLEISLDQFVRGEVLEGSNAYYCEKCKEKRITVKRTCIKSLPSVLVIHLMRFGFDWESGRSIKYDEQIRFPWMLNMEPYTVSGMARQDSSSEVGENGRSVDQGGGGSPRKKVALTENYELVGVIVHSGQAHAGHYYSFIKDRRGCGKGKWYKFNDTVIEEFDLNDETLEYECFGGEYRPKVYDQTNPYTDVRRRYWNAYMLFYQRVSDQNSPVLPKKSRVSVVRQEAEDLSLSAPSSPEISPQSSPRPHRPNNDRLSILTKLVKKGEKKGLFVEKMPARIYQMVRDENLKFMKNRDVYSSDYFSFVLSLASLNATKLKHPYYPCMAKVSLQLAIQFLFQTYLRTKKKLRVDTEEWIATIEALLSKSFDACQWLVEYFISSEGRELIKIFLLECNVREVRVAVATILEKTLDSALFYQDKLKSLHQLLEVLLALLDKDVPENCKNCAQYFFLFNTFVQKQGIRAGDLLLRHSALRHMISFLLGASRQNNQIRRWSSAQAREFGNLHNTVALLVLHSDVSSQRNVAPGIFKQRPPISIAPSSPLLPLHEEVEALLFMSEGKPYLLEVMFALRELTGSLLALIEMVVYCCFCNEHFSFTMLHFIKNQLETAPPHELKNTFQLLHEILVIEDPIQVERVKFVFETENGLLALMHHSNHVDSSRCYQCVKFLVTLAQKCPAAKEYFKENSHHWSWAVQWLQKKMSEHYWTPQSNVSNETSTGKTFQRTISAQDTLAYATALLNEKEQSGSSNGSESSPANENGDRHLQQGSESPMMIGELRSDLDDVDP

O=C(CCl)N1CC2(CCOCC2)C1
inactive: USP19 -0.144 | USP22 0.0357 | USP24 -0.194 | USP25 -0.275 | USP28 -0.375
